Results as given in PubChem BioAssay AID651995 (Sanford-Burnham Center for Chemical Genomics, 2013).
The campaign covered roughly 2,500 compounds. About 480 (19%) were called active.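 Rule for the calls: active = mean inhibition above about 25% (limit read from the data); inactive = the rest.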 These entries were drawn from the full list.

Test: Wnt3a reporter signal inhibition, confirmation, counter-screen for Gli-SUFU antagonist project, Wnt-LIGHT cells, luminescence, single concentration (AID 651995)
Details: Wnt3a-driven luciferase reporter, at 6.25 µM, hits give high values

| Compound | inhibition |
| --- | --- |
| Cc1onc(-c2ccccc2)c1C(=O)Nc1ccccc1C#N | -19.9% (inactive) |
| COc1ccccc1CNC(=O)C1CCN(c2nc3ccccc3o2)CC1 | -23.3% (inactive) |
| Nc1ccc(C(=O)N2CCN(S(=O)(=O)c3ccc(Cl)cc3)CC2)cc1[N+](=O)[O-] | -13.1% (inactive) |
| COC(=O)c1ccc(CSc2nnc(N)s2)o1 | -4.51% (inactive) |
| CCc1ccc(C2C(C#N)=C(N)N(N3CCOCC3)C3=C2C(=O)CC(C)(C)C3)s1 (centres undefined) | -28.8% (inactive) |
| O=C(Cn1cc(C(=O)C2CC2)c2ccccc21)Nc1ccccc1Cl | 26.6% (active) |
| CCOc1ccc(-n2c(O)c(/C=N/Nc3nc(C)cc(C)n3)c3ccccc3c2=O)cc1 | 16.1% (inactive) |
| O=C(C[C@H]1C/C=C\C[C@@H](NC(=O)OCC2c3ccccc3-c3ccccc32)C(=O)O[C@@H](c2ccccc2)CNC1=O)N[C@H](CO)Cc1ccccc1 | -44.6% (inactive) |
| CN(c1ccc2nc3ccccc3c(=O)n2n1)C1CCCCC1 | 101% (active) |
| CCc1c(C)[nH]c(=S)c(C#N)c1C | -19.5% (inactive) |
| Cc1ccc(-c2nc(CSCC(=O)NC3CCN(Cc4ccccc4)CC3)c(C)o2)cc1 | -19.9% (inactive) |
| Cc1ccccc1C(=O)NC(=S)Nc1ccc(N2CCN(C(=O)c3ccccc3)CC2)cc1 | 41.2% (active) |
| CC(=O)c1c(C)[nH]c(C(=O)OCC(=O)Nc2sc3c(c2C#N)CCCC3)c1C | -44.3% (inactive) |
| c1ccc(-n2nnnc2N2CCOCC2)cc1 | -14.5% (inactive) |
| CC(C)c1ccc(OCC(O)CN2CCN(c3ccccn3)CC2)cc1 (centres undefined) | -70.7% (inactive) |
| N#CC(C#N)=CN=c1ccn(Cc2ccc(Cl)cc2Cl)cc1 | -5.79% (inactive) |
| COC(=O)Cc1[nH]n(-c2nc3ccccc3s2)c(=O)c1C(C)=Nc1ccc(OC)cc1 | 104% (active) |
| Cc1ccc(S(=O)(=O)N(Cc2cc3ccccc3[nH]c2=O)CC2CCCO2)cc1 (centres undefined) | 1.8% (inactive) |
| Cc1cc(C)c(SCCc2ccncc2)c(C)c1 | 32% (active) |
| O=c1c2ccccc2nc2n1C(CSCc1cccc(C(F)(F)F)c1)CS2 (centres undefined) | 24.2% (inactive) |
| NS(=O)(=O)c1ccc(CCNC(=O)CCCn2c(SCC(=O)N3CCCC3)nc3ccsc3c2=O)cc1 | -9.95% (inactive) |
| CC1(C)CC(=O)c2c(n(S(=O)(=O)c3ccccc3)c3ccc(NS(=O)(=O)c4ccccc4)cc23)C1 | 13.1% (inactive) |

| Compound | inhibition |
| --- | --- |
| CN(C)C(CNC(=O)Cc1ccc([N+](=O)[O-])cc1)c1ccccc1 (centres undefined) | -27% (inactive) |
| CCCC1=Nc2cc(C(=O)NCc3ccco3)ccc2Sc2ccccc21 | -23.7% (inactive) |
| COc1ccc(C(=O)NC2CCCc3c2cnn3-c2cccc(C)c2C)c(OC)n1 (centres undefined) | 24.6% (inactive) |
| Cc1ccc(O)c(NC(=O)COc2cc(C)ccc2C)c1 | -3.69% (inactive) |
| CC1CC2=C(CC1/C=N/NC(N)=S)C(C)(C)CCC2 (centres undefined) | 21.2% (inactive) |
| COCCn1c(CN2CCC(Cc3ccccc3)CC2)nc2c1c(=O)n(C)c(=O)n2C | 16.5% (inactive) |
| COc1cc(C(=O)OC2CCOC2=O)c([N+](=O)[O-])cc1OC (centres undefined) | 1.38% (inactive) |
| O=C1C=C(c2ccnc3cc(Cl)ccc23)C[C@@H](c2ccc3c(c2)OCO3)C1 | 27.6% (active) |
| CC(=O)Nc1cccc(OCC(=O)/C=C2\N(C)c3ccccc3C2(C)C)c1 | -13.7% (inactive) |
| Cc1cc(C(=O)CSc2nc(N)cc(=O)[nH]2)c(C)n1-c1cccc(F)c1 | -15.5% (inactive) |
| Cn1c(=O)c2c(nc(NCCc3ccccc3)n2Cc2ccccc2)n(C)c1=O | -9.98% (inactive) |
| O=C1/C(=C/c2ccc(F)cc2)SC(=S)N1NS(=O)(=O)c1ccccc1 | 12.4% (inactive) |
| CCOC(=O)c1cnc(-n2nc(C)cc2C)nc1NNc1cc(C)nc(-c2ccccc2)n1 | 40.7% (active) |
| CCN(CCO)C(=S)Nc1cc(C(=O)OC)ccc1C(=O)OC | -4.1% (inactive) |
| COc1cccc(-n2cc(C(=O)O)c3ccccc3c2=O)c1 | 20.7% (inactive) |
| CN(C)CCN(C(=O)C1CCCCC1)c1nc2cc3c(cc2s1)OCO3 | -21.9% (inactive) |
| CC(=O)/C(=N\Nc1ccc(Cl)cc1Cl)Sc1cccc2cccnc12 | -140% (inactive) |
| O=C(CN1C(=O)c2ccccc2S1(=O)=O)N1CCc2ccccc21 | 72.4% (active) |
| Cc1cc(NC(=O)c2cccc(N3C(=O)CCC3=O)c2)no1 | 66% (active) |
| Cc1cccc2nc(CSc3nc4[nH]ncc4c(=O)n3-c3cccc(Cl)c3)cc(=O)n12 | 33.2% (active) |
| CCC1CCCCN1CCCNC(=O)Cn1nc(-c2ccccc2)ccc1=O (centres undefined) | 12.7% (inactive) |
| COc1ccc(/C=N/N=C2/C(=O)Nc3ccccc32)cc1O | -23.9% (inactive) |
